Source: PubChem BioAssay (EPA / NIEHS)
Activity calls are given as the source filed them. How the source made its calls: active means hit-call score of the fitted dose curve at least 0.9, where 1 is the maximum; inactive means score below 0.9.

Read-out: MYC, MYC (gene 4609)
Test: LTEA_HepaRG_MYC: Life Technologies and Expression Analysis (LTEA) Assay for MYC using HepaRG (AID 2283518)
Conditions: mRNA level, 48 h; actives raise or lower the signal
Procedure, shortened: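 MYC transcript changes, up or down relative to 0.5% DMSO, from TaqMan qRT-PCR normalized to three housekeeping genes. Human HepaRG cultures received chemicals for 48 h at eight half-log concentrations up to 100 uM, in duplicate.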

Row | SMILES | outcome | AC50
1 | NC(=Nc1ccccc1)Nc1ccccc1 | inactive | 
2 | CC(COCC(C)OC(=O)c1ccccc1)OC(=O)c1ccccc1 (centres undefined) | inactive | 
3 | CCCCCCCCCCCCCCOS(=O)(=O)O | inactive | 
4 | CC(C)NCC(O)c1ccc(O)c(O)c1 (centres undefined) | inactive | 
5 | CC(C)(O)c1ccc(CNC(=O)c2cccnc2Oc2ccc(F)cc2)cc1 | inactive | 
6 | CC(C)(C)c1ccccc1 | inactive | 
7 | COC(=O)[C@H]1[C@H]2C[C@@H]3c4[nH]c5cc(OC)ccc5c4CCN3C[C@H]2C[C@@H](OC(=O)c2cc(OC)c(OC)c(OC)c2)[C@@H]1OC |  | 29.1 µM (active)
8 | COc1ccc(C(=O)Nc2nc3ccccc3c(NCc3ccccc3)c2C#N)cc1 |  | 14.6 µM (active)
9 | CN(C)C(=O)NC1(c2ccccc2)CCN(CC[C@@]2(c3ccc(F)c(F)c3)CN(C(=O)c3ccccc3)CCO2)CC1 | inactive | 
10 | CC(=O)O | inactive | 
11 | C/C=C/C=C/C(=O)O | inactive | 
12 | CC(N)=O | inactive | 
13 | CCc1cc(C2=C(C(=O)O)N(c3ccccc3C(F)(F)F)S(=O)(=O)c3ccccc32)cc2c1OCO2 |  | 56.7 µM (active)
14 | Nc1nc(=S)c2[nH]cnc2[nH]1 |  | 11.4 µM (active)
15 | CCc1nc(N)nc(N)c1-c1ccc(Cl)cc1 |  | 78.7 µM (active)
16 | O=C(Oc1ccccc1)c1cccc(C(=O)Oc2ccccc2)c1 | inactive | 
17 | CCCC[C@H]1CN(CC2CCOCC2)C(=O)OC12CCN(C1(C)CCN(C(=O)c3c(C)ncnc3C)CC1)CC2 | inactive | 
18 | CC(C)c1cccc(C(C)C)c1NC(=O)NS(=O)(=O)c1cc(C(C)(C)O)co1 | inactive | 
19 | O=C1c2c(O)cccc2Cc2cccc(O)c21 | inactive | 
